Laboratory results: PubChem BioAssay

Experiment: inhibitors of poly I:C-induced TLR3 signaling, primary screen, cell-based, poly I:C stimulus, luciferase, 10K MLSCN set (AID 602277)
Conditions: HEK293-TLR3 RL24 IRF3 luciferase reporter, at 10 µM, stronger effect = higher value;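 active = inhibition of the reporter signal at or above 50%; inactive = inhibition below 50%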

inhibition, inactive:
CCCNC(=O)NC1C(NC(=O)NCCC)N(C)C(=O)N1C (stereo unspecified) 16.2%, COc1ccccc1NC(=O)C(C)NS(=O)(=O)c1ccc(F)cc1 (stereo unspecified) 46.5%, Cc1oc(-c2ccccc2F)nc1CS(=O)(=O)CC(=O)N1CCN(Cc2ccccc2)CC1 -4.63%, CCCOC(=O)c1[nH]c2c(c1C)C(=O)CC(c1ccc(OC)c(OC)c1)C2 (stereo unspecified) -41.9%, N#Cc1c(-c2ccccc2)nc(N2CCCCCC2)[nH]c1=O 14.7%, CCOc1ccc(-n2cc(C(=O)N3CCN(C)CC3)c3cc(OC)c(OC)cc3c2=O)cc1 -2.36%, Cc1ccc(CCNC(=O)C2CCCN(S(=O)(=O)c3cnc[nH]3)C2)cc1 (stereo unspecified) 18%, Cc1cnc(C(=O)Nc2nnc(C(C)C)s2)cn1 -89.5%, COc1ccccc1NC(=O)Cn1nnc(-c2ccccc2NC(=O)c2ccco2)n1 37.7%, O=C1CCc2cc(S(=O)(=O)N3CCC(C(=O)NCc4ccccn4)CC3)ccc2N1 14.7%, COc1ccc(OCCSc2nc3ccccc3n2CC(=O)O)cc1 20.3%, Cc1cccc(C(OC(=O)c2ccco2)C(=O)NCc2ccccc2)n1 (stereo unspecified) 21.1%, CCCCN(CC)CCNC(=O)c1cc2c(C)nc3ccccc3c2o1 47%, O=C(NC1CCCC1)C(c1ccco1)N(Cc1ccccc1)C(=O)c1csnn1 (stereo unspecified) 29.4%, CC(C)(C)NC(=O)NC(=O)COc1ccccc1C#N -67.2%, COc1cccc2cc(C(=O)C3=C(O)C(=O)N(CCCN4CCOCC4)C3c3ccncc3)oc12 (stereo unspecified) 10.6%
